Assay results as given in PubChem BioAssay.
Measured potencies and affinities stand elsewhere. Inconclusive results are not listed. Active and inactive are the calls of the source. Unless noted, how the calls were made is not given here.

Experiments:
[1] = cytotoxicity in PAX8-dependent RMG-1 cells, dose response, cell-based, cherry-pick (AID 687029;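 active means signal drop whose fitted half-maximal concentration is at most twice the top valid dose, in every test run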;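 further: cells exposed to compound for 96 hours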)
[2] = cytotoxicity in IOSE-T80 ovarian epithelial cells, dose response, selectivity assay for PAX8 inhibitor project, cell-based, cherry-pick (AID 687032;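 active means fitted half-maximal concentration for viability loss no higher than twice the top valid dose, in every repeat run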;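 further: cells exposed to compound for 96 h before reading; 0% = neutral control wells and -100% = 2 µM mitoxantrone kill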)
[3] = inhibitors of CMV-promoter luciferase reporter, dose response, counter-screen for Pax8 inhibitor project, cell-based, HEK293, luminescence, dry powder (AID 743020;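 active means signal-lowering compounds whose fitted half-maximal concentration is at or below twice the top tested dose in every run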;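 further: HEK293 cells stably expressing the CMV luciferase reporter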)
[4] = non-specific cell cytotoxicity, dose response, cytotoxicity control for PAX8 inhibitor project, plate reader, dry powder samples (AID 743021)
[5] = IGROV1 ovarian cancer cell cytotoxicity, dose response, PAX8 inhibitor project, plate reader, dry powder samples (AID 743043);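 further: more negative means fewer viable cells or more cytotoxicity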
[6] = NIH:OVCAR-3 ovarian cancer cell cytotoxicity, dose response, PAX8 inhibitor project, plate reader, dry powder samples (AID 743044); conditions: max activity: at 35 µM, active compounds read low unless noted
[7] = IOSE-T80 ovarian epithelial cell cytotoxicity, dose response, cytotoxicity control for PAX8 inhibitor project, plate reader, dry powder samples (AID 743045);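 further: 0% = neutral control median and -100% = positive control median; more negative values mean more cell killing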
[8] = A2780 ovarian cancer cell cytotoxicity, dose response, cytotoxicity control, plate reader, dry powder samples (AID 743046);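 further: 0% = neutral control wells and -100% = cytotoxic reference compound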
[9] = cytotoxicity in OVCAR8 ovarian cancer cells, dose response, PAX8 project, cell-based, plate reader, dry powder samples (AID 743197)

Measured: max activity

O=C(C[C@@H]1C[C@H]2c3cc(NC(=O)Nc4ccc(C(F)(F)F)cc4)ccc3O[C@H]2[C@H](CO)O1)NCCc1ccccc1
inactive: [1] | [2] | [3] | [4] | [5] | [6] 13% | [7] | [8] | [9]

C[C@H]1CN([C@@H](C)CO)C(=O)Cc2cc(NC(=O)Nc3ccc(C(F)(F)F)cc3)ccc2O[C@H]1CN(C)C(=O)NC1CCCCC1
inactive: [1] | [2] | [3] | [4] | [5] | [6] 30.7% [at 1.1 µM, active compounds read low] | [7] | [8] | [9]

O=C(C[C@H]1CC[C@H]2[C@@H](COC[C@@H](O)CN2S(=O)(=O)c2ccccc2Cl)O1)N1CCC(Cc2ccccc2)CC1
inactive: [1] | [2] | [3] | [4] | [5] | [6] 32.6% [at 1 µM, active compounds read low] | [7] | [8] | [9]

C[C@@H]1CCCCO[C@@H](CN(C)C(=O)C2CCCCC2)[C@H](C)CN([C@@H](C)CO)C(=O)c2cc(NS(=O)(=O)c3ccc(Cl)cc3)ccc2O1
inactive: [1] | [2] | [3] | [4] | [5] | [6] -23.1% | [7] | [8] | [9]

COc1ccccc1S(=O)(=O)N(C)C[C@@H]1Oc2cc(C#CCC3CCCC3)ccc2S(=O)(=O)N([C@@H](C)CO)C[C@@H]1C
inactive: [1] | [2] | [3] | [4] | [5] | [6] -15.5% | [7] | [8] | [9]

C[C@@H]1CN([C@@H](C)CO)C(=O)Cc2cc(NC(=O)Nc3ccc(F)cc3)ccc2O[C@H]1CN(C)CC1CCCCC1
inactive: [1] | [2] | [3] | [4] | [5] | [6] 14.9% [at 2.1 µM, active compounds read low] | [7] | [8] | [9]

Cc1ccc(S(=O)(=O)N(C)C[C@@H]2Oc3c(NC(=O)c4ccc(-c5nccs5)cc4)cccc3C(=O)N([C@@H](C)CO)C[C@@H]2C)cc1
inactive: [1] | [2] | [3] | [4] | [5] | [6] 61.7% [at 0.26 µM, active compounds read low] | [7] | [8] | [9]

Cc1ccc(S(=O)(=O)N(C)C[C@H]2Oc3c(NC(=O)Nc4ccc(F)cc4)cccc3C(=O)N([C@@H](C)CO)C[C@H]2C)cc1
inactive: [1] | [2] | [3] | [4] | [5] | [6] -10.2% | [7] | [8] | [9]

C[C@@H]1CN([C@H](C)CO)C(=O)Cc2cc(NS(=O)(=O)c3ccccc3)ccc2O[C@@H]1CN(C)S(=O)(=O)c1ccc(Cl)cc1
inactive: [1] | [2] | [3] | [4] | [5] | [6] 47.5% | [7] | [8] | [9]

Cc1cccc(-c2ccc([C@H]3[C@H](CO)N4CCCCN(S(=O)(=O)c5ccccc5C)C[C@@H]34)cc2)c1
inactive: [1] | [2] | [3] | [4] | [5] | [6] -11.5% | [7] | [8] | [9]

C[C@H]1CCCCO[C@@H](CN(C)C(=O)NC2CCCCC2)[C@@H](C)CN([C@@H](C)CO)C(=O)c2cc(NC(=O)Nc3ccc(C(F)(F)F)cc3)ccc2O1
inactive: [1] | [2] | [3] | [4] | [5] | [6] 10.8% [at 2.1 µM, active compounds read low] | [7] | [8] | [9]

O=C(C[C@@H]1CC[C@@H]2[C@H](COC[C@H](O)CN2S(=O)(=O)c2cccc(Cl)c2)O1)Nc1ccc(-c2ccccc2)cc1
inactive: [1] | [2] | [3] | [4] | [5] | [6] -18.5% | [7] | [8] | [9]

C[C@H](CO)N1C[C@H](C)[C@@H](CN(C)Cc2ccc(C(F)(F)F)cc2)Oc2ccc(NS(=O)(=O)c3ccc(F)cc3)cc2CC1=O
inactive: [1] | [2] | [3] | [4] | [5] | [6] 24.7% [at 16 µM, active compounds read low] | [7] | [8] | [9]

C[C@H](O)C#Cc1cnc2c(c1)C(=O)N([C@H](C)CO)C[C@H](C)[C@H](CN(C)Cc1ccc(-c3ccccc3)cc1)O2
inactive: [1] | [2] | [3] | [4] | [5] | [6] 9.01% [at 0.26 µM, active compounds read low] | [7] | [8] | [9]

Cc1ccc(S(=O)(=O)N(C)C[C@H]2Oc3ccc(NC(=O)Cc4ccccc4)cc3C(=O)N([C@H](C)CO)C[C@@H]2C)cc1
inactive: [1] | [2] | [3] | [4] | [5] | [6] 7.17% [at 8 µM, active compounds read low] | [7] | [8] | [9]

C[C@@H]1CCCCO[C@H](CN(C)C(=O)c2ccccc2)[C@@H](C)CN([C@@H](C)CO)C(=O)c2cc(NC(=O)Nc3ccc(C(F)(F)F)cc3)ccc2O1
inactive: [1] | [2] | [3] | [4] | [5] | [6] 20.2% [at 2.1 µM, active compounds read low] | [7] | [8] | [9]

C[C@@H]1CCCCO[C@H](CN(C)C(=O)Nc2ccc(C(F)(F)F)cc2)[C@@H](C)CN([C@@H](C)CO)C(=O)c2cc(NC(=O)Nc3ccccc3)ccc2O1
inactive: [1] | [2] | [3] | [4] | [5] | [6] -5.92% [at 16 µM, active compounds read low] | [7] | [8] | [9]

C[C@@H]1CN([C@H](C)CO)C(=O)c2c(c3ccccc3n2C)-c2ccccc2CO[C@@H]1CN(C)C
inactive: [1] | [2] | [3] | [4] | [5] | [6] 18.1% [at 0.5 µM, active compounds read low] | [7] | [8] | [9]

O=C(Nc1cccc(F)c1)N[C@@H]1CC[C@@H](CCNS(=O)(=O)c2cccc(Cl)c2)O[C@@H]1CO
inactive: [1] | [2] | [3] | [4] | [5] | [6] -20.4% [at 0.5 µM, active compounds read low] | [7] | [8] | [9]

C[C@@H]1CN([C@@H](C)CO)C(=O)c2ccccc2-c2ccccc2CO[C@@H]1CN(C)Cc1ccc2c(c1)OCCN2C
inactive: [1] | [2] | [3] | [4] | [5] | [6] 3.55% | [7] | [8] | [9]

CO[C@H]1CN(C)C(=O)c2cc(NC(=O)c3nc4ccccc4s3)ccc2OC[C@H](C)N(Cc2cccnc2)C[C@H]1C
inactive: [1] | [2] | [3] | [4] | [5] | [6] 15.1% [at 0.26 µM, active compounds read low] | [7] | [8] | [9]

COc1cccc(-c2ccc3c(c2)[C@@H]2[C@@H](CCN2C(=O)NC2CCCCC2)[C@H](CO)N3C)c1
inactive: [1] | [2] | [3] | [4] | [5] | [6] -16.7% [at 2.1 µM, active compounds read low] | [7] | [8] | [9]

C[C@@H]1CCCCO[C@H](CN(C)Cc2ccc(C(F)(F)F)cc2)[C@@H](C)CN([C@@H](C)CO)C(=O)c2cc(NS(=O)(=O)c3cccs3)ccc2O1
inactive: [1] | [2] | [3] | [4] | [5] | [6] -7.27% [at 0.5 µM, active compounds read low] | [7] | [8] | [9]

Cc1ccc(S(=O)(=O)Nc2ccc3c(c2)C(=O)N([C@@H](C)CO)C[C@@H](C)[C@@H](CN(C)Cc2ccc(Cl)c(Cl)c2)OCCCC[C@@H](C)O3)cc1
inactive: [1] | [2] | [3] | [4] | [5] | [6] -8.95% | [7] | [8] | [9]

C[C@H](CO)N1C[C@H](C)[C@H](CN(C)Cc2ccc(Cl)c(Cl)c2)OCCCC[C@H](C)Oc2ccc(NC(=O)NC3CCCCC3)cc2C1=O
inactive: [1] | [2] | [3] | [4] | [5] | [6] -2.95% | [7] | [8] | [9]

Cc1ccc(S(=O)(=O)Nc2ccc3c(c2)C(=O)N([C@@H](C)CO)C[C@H](C)[C@@H](CN(C)C(=O)Nc2ccc(C(F)(F)F)cc2)OCCCC[C@H](C)O3)cc1
inactive: [1] | [2] | [3] | [4] | [5] | [6] -5.62% | [7] | [8] | [9]

C[C@H]1CN([C@@H](C)CO)C(=O)c2ccccc2-c2ccccc2CO[C@H]1CN(C)S(=O)(=O)c1ccc(C(F)(F)F)cc1
inactive: [1] | [2] | [3] | [4] | [5] | [6] 11.8% [at 4.2 µM, active compounds read low] | [7] | [8] | [9]

C[C@@H]1CN([C@@H](C)CO)C(=O)Cc2cc(NC(=O)c3ccncc3)ccc2O[C@@H]1CN(C)Cc1ccc(-c2ccccc2)cc1
inactive: [1] | [2] | [3] | [4] | [5] | [6] 8.74% [at 0.26 µM, active compounds read low] | [7] | [8] | [9]

C[C@H]1CCCCO[C@@H](CN(C)Cc2ccc(C(F)(F)F)cc2)[C@@H](C)CN([C@@H](C)CO)C(=O)c2cc(NS(=O)(=O)c3cccs3)ccc2O1
inactive: [1] | [2] | [3] | [4] | [5] | [6] -8.06% [at 4.2 µM, active compounds read low] | [7] | [8] | [9]
